# Experimental data from PubChem BioAssay AID1671190 (National Center for Advancing Translational Sciences (NCATS), 2021).
# “And” between values parts separate entries of the source, which are not always exact repeats. Equal entries are not always repeated. The whole screen tested about 580,000 compounds, of which about 6,100 (1.1%) were called active. Roughly 15% stayed inconclusive and do not appear here. The sample holds actives, similar compounds and a random draw of the others, so the mix is not that of the screen. Unmarked numbers belong to inactive results. Calls come from the whole dose curve; as a rule, active = well fitted inhibition curve with a large enough effect; inconclusive = small, poorly fitted or top-dose-only effect, or another doubt; inactive = no such curve, though single readings can be large or run the other way.
# Target: Polyunsaturated fatty acid lipoxygenase ALOX12 (Homo sapiens) (UniProt P18054)
# Sequence (P18054 whole entry, looked up): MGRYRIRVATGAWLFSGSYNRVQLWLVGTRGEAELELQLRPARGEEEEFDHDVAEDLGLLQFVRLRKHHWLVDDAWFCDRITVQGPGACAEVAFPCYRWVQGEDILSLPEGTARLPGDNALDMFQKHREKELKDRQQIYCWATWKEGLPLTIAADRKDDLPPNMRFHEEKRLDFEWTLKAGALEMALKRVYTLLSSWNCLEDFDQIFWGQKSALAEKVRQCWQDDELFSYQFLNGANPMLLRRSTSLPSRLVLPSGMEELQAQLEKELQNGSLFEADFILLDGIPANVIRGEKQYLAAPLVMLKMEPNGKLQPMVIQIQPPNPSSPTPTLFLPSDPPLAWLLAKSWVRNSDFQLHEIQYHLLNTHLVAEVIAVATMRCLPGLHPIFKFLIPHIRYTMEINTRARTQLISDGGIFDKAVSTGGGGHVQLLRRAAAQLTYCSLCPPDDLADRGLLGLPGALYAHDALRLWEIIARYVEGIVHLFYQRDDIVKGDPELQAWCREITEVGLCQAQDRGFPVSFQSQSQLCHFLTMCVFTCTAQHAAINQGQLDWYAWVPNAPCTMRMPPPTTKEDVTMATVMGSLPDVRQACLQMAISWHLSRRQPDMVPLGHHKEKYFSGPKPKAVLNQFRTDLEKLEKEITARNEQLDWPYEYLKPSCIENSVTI
# Experiment: Primary qHTS assay for inhibitors of human arachidonate 12S-lipoxygenase (ALOX12): Round 2
# Settings: purified 12hLO, xylenol orange hydroperoxide absorbance; series mostly up to 108 µM; activity change, negative = inhibition: at the top concentration
# Source text: Assay Provider: Theodore R. Holman Ph.D. University of California, Santa Cruz, California Human lipoxygenase 12hLO is a member of the closely related lipoxygenase family of enzymes which catalyze the site-specific oxidation of arachidonic acid to various hormone precursor molecules and as such is a candidate for drug development in a variety of disease areas, such as cancer and inflammation. Inhibition of 12hLO activity was screened by utilizing arachidonic acid as a substrate. The extent of hydroperoxide product formation was measured by a secondary chromogenic reaction in which xylenol orange (XO, Sigma-Aldrich, cat. number 39,818-7) reacts with the ferric ions produced from the reaction between the hydroperoxide and ferrous ions. The Fe (III)-XO complex is characterized with red-shifted absorbance at 560 nm. A purified preparation of human 12hLO was supplied by Dr. Holman laboratory, University of California, Santa Cruz.
# PROTOCOL TABLE SEQUENCE No. (e.g., 1, 2, 3, etc.); […] (e.g., Cells, Incubation, Reagent, etc.); VALUE; DESCRIPTION 1; Enzyme; 3 uL; 150 nM 12hLO enzyme solution dispensed in 1536-well Greiner black, clear bottom plates. 2; Compound; 23 nL; compounds and controls were added. 3; Incubate; 15 min; room temperature. 4; Substrate; 1 uL; 40 uM arachidonic acid (final concentration). 5; Incubate; 30 min; room temperature. 6; Reagent; 4 uL; Fe-XO solution was added to each well. 7; Incubation; 30 min; room temperature 8; Detector; absorbance; Read 1 at 405 nm absorbance using ViewLux (Perkin-Elmer) CCD imager. 9; Detector; absorbance; Read 2 at 573 nm absorbance using ViewLux (Perkin-Elmer) CCD imager. NOTES (numbers refer to sequence above) 1; 150 nM 12hLO (final concentration) in buffer solution (25 mM Hepes, 0.01% Triton X-100, pH 7.0) was dispensed in columns 1, 2, 5-48. Column 1 is neutral (100% activity). Buffer only was dispensed in columns 3 and 4 as no enzyme negative controls. The plates were covered with metal lids with gas-exchange holes. 2; Compounds were pin transferred via a Kalypsys Pin Tool (Wako USA) in column 5-48. Control compound was transferred in column 2, titration of nordihydroguaiaretic acid (NDGA, Sigma-Aldrich, N5023) with top concentration of 20 mM in DMSO then 1:3 dilution in duplicate. Dilution factor of 23 nL into 4 uL final assay volume. 3; Covered assay plates were incubated for 15 min at room temperature. 4; Substrate was added to start the reaction; 40 uM arachidonic acid (Sigma-Aldrich, St. Louis, MO) was dispensed throughout the plate. 6; Chromogenic detection reagent solution (divalent iron/xylenol orange, Fe-XO) was added to each well: 200 uM xylenol orange, 300 uM ferrous ammonium sulfate prepared freshly in 50 mM sulfuric acid. 8, 9; Two absorbance readouts were obtained at 405 nm and at 573 nm using a ViewLux high-throughput CCD plate imager (Perkin-Elmer). The 573 to 405 (Read 2 / Read 1) absorbance ratio was used to compute reaction progress.
# % is set by controls: 0 for no effect and ±100 for the full control effect; potency is the fitted concentration of half-maximal effect.
SMILES,Potency,"activity change, negative = inhibition"
CCOC(=O)/C=C/c1ccc(C(F)(F)F)cc1S(=O)(=O)NC(C)(C)C,–,-28.5%
O=C(/C=C/c1ccccc1O)c1ccc(Cl)cc1Cl,39.8 µM (active),–
CCCC(=O)C1C(=O)CC(c2ccc(OC)c(OC)c2)CC1=O (stereo unspecified),–,46.2%
Cc1ccc(/C=C/C(=O)c2cc3ccccc3o2)s1,–,-33.4%
O=C(NNC(=S)NC1CC2CCC1C2)c1ccc(Cl)cc1 (stereo unspecified),–,0%
N#CC1(c2ccc(N)cc2)CCCC1,–,13.6%
COc1cc(C2CC(=O)Nc3nc(-c4ccccc4)[nH]c(=O)c32)ccc1OCc1ccc(F)cc1 (stereo unspecified),–,5.03%
Cc1ccc(C)c(OCc2ccc(-c3nc(C#N)c(NC(C)C)o3)o2)c1,–,-14.7%
CCN(C1CCCCC1)S(=O)(=O)c1ccc(C(=O)Nc2ccc(Cl)c3ncsc23)cc1,–,-5.15%
COc1ccc(CC(=O)Nc2ccc(-c3nc4ccccc4s3)c(C)c2)cc1,–,-8.77%
CC(C)(C)c1ccc(C(=O)NN=C2CCCCC2)cc1,–,48.6%
COc1ccc(CN2CCC3(Cc4ccccc4CNC3=O)C2)cc1OC (stereo unspecified),–,8.59% [at 6.33 µM]
CCc1c(C(=O)O)csc1C,–,4.31%
CCCCCn1nc(C(=O)Nc2ccccc2OCC)c2ccccc2c1=O,–,37.9%
CCOC(=O)c1sc(NC(=O)CSc2nc(C)cc(C(F)(F)F)n2)c(C#N)c1C,20 µM (active),–
COC(=O)c1c(CN2CCC(C(N)=O)CC2)nc2ccccc2c1C,–,-1.28%
CCOc1ccc(N2CC(NC(=O)CC(C)(C)C)CC2=O)cc1 (stereo unspecified),–,-1.73%
CC1CC(=O)Nc2ccccc2N1S(=O)(=O)c1cccs1 (stereo unspecified),–,148%
CC[C@@H]1Cc2cc(O)ccc2C2=C1c1ccc(O)cc1C[C@H]2CC,50.1 µM (active),–
CCc1ccc(NC2Nc3cc(C)nn3S2)cc1 (stereo unspecified),25.1 µM (active),–
Cc1ccccc1C(=O)NCCN=C1NS(=O)(=O)c2ccccc21,–,9.19%
O=C(CCN1CCN(C/C=C/c2ccccc2)CC1)Nc1cccc(F)c1,–,-2.51%
CO/N=C(/C(=O)N[C@@H]1C(=O)N2C(C(=O)O)=C(Cn3nnc(C)n3)CS[C@H]12)c1csc(N)n1,–,-8.52% [at 22.9 µM]
CCOC(=O)Cn1c(=O)n(C2CCCCC2)c2nc(-c3cccc(OC)c3)nc(C(N)=O)c21,–,-15.8%
Cc1ccc(NC(=O)CCc2nc(C(C)(C)C)no2)nc1,–,-2.76%
Clc1cccc(-n2ncc3c(NCCc4ccccc4)ncnc32)c1,44.7 µM (active) and 8.91 µM (active),–

SMILES,Potency,"activity change, negative = inhibition"
Cc1cc(C(=O)OCC(=O)NC(=O)c2ccccc2)c2ccccc2n1,–,8.94%
CNC(=O)c1nn(CC(=O)NC(C)c2ccccc2)c(=O)c2ccccc12 (stereo unspecified),–,3.81%
COc1ccc(C(=O)N(Cc2ccccc2)c2ccc(C)cc2)cc1S(=O)(=O)N1CCOCC1,–,1.7%
CCCCC/C=C/C1=CC(=O)C[C@H](c2ccc(Cl)cc2)C1,35.5 µM (active),–
O=C([C@@H]1C[C@H](F)CN1C(=O)Nc1cc(F)cc(F)c1)N1CCCCC1,–,5.28%
CCCn1c(=O)c2c(C(F)(F)F)cc(-c3cccs3)nc2n(CCC)c1=O,–,-9.97%
Cc1ccc(CN2CCC3(Cc4ccccc4CNC3=O)C2)cc1 (stereo unspecified),28.2 µM (active),–
Cc1cccc(NC(=O)CSc2nc(-c3ccco3)cc(C(F)(F)F)n2)c1C,–,-12.8%
O=C(OCc1ccc(F)cc1)c1cnc2ccccc2n1,1.26 µM (active),–
COc1ccc(N2C(=O)C(C)(C)CS2(=O)=O)cc1S(=O)(=O)Nc1ccc(F)c(Cl)c1,–,1.34%
O=C(NC1CC1)c1ccccc1OCC1CCCN(Cc2ccncc2F)C1 (stereo unspecified),–,57.2%
CCCC1CCC(c2ccc(-c3ccc(CC)cn3)cc2F)CC1 (stereo unspecified),–,2.03%
Cc1ccc(-c2noc([C@@H]3Cc4nc[nH]c4CN3C(=O)Nc3ccccc3)n2)cc1,–,11.7% [at 176 µM]
CC1(C)CC(=O)C2=C(C1)OC(N)=C(C#N)C2c1cccnc1 (stereo unspecified),–,-14.4%
O=C(CSc1nnc(-c2ccncc2)n1C1CCCCC1)Nc1ccccc1,–,-13.7%
Cn1cc(CN2CCn3c(nnc3[C@@H]3C[C@@H](O)CN3Cc3ccccc3)C2)c2ccccc21,–,-4.36%
CCCCCCCCCC(=O)NN=C1CCCCCCCCCCC1,–,20.9%
O=C(COc1ccc(F)cc1)Nc1ccc2oc(-c3ccc(F)cc3)nc2c1,–,-35.7%
Cc1ccc(C(=O)Nc2ccc3c(N4CCCCC4)ncnc3c2)s1,–,0.475%
CCC(=O)NNC(=S)Nc1ccccc1,–,-23.1%
CC1=C[C@@H](CN(C)CCc2ccccn2)[C@H](C(C)C)C[C@H]1Cc1nnc(-c2ccccc2F)o1,–,41.6%
Cc1nn(-c2ccc(C(C)C)cc2)c(C)c1[C@@H]1C=C[C@@H](NC(=O)CC2(CC(=O)O)CCCC2)C1,–,9.29%
CCCOC(=O)c1cc(NC(=O)c2cc(Cl)c(OC)c(Cl)c2)ccc1N1CCOCC1,5.62 µM (active),–
COc1ccc(C2NC(=O)C(=O)/C2=C(\O)c2ccc(Cl)cc2)cc1OC (stereo unspecified),28.2 µM (active),–
CC(C)OC(=O)c1ccc(NCc2cc(O)ccc2O)cc1Cl,10 µM (active),–
